PubChem BioAssay (NCATS)
Some of the results follow. Inconclusive results are not listed. A number with no mark means an inactive call. The call rests on the fitted dose curve; in most records, active means well fitted inhibition curve with a large enough effect; inconclusive means small, poorly fitted or top-dose-only effect, or another doubt; inactive means no such curve, though single readings can be large or run the other way.

Each molecule was assayed against Luciferin 4-monooxygenase (Photinus pyralis) (UniProt P08659) (assay: Biochemical FLuc counterscreen for small molecule modulators of PMP22 gene expression (AID 1508640; further: % of control where 0% means no effect)). Conditions: purified P. pyralis FLuc, luminescence, 10 min; series mostly up to 57.5 µM; activity, negative = inhibition: at the top concentration.
Chain of Luciferin 4-monooxygenase (Photinus pyralis) (P08659 whole entry, looked up): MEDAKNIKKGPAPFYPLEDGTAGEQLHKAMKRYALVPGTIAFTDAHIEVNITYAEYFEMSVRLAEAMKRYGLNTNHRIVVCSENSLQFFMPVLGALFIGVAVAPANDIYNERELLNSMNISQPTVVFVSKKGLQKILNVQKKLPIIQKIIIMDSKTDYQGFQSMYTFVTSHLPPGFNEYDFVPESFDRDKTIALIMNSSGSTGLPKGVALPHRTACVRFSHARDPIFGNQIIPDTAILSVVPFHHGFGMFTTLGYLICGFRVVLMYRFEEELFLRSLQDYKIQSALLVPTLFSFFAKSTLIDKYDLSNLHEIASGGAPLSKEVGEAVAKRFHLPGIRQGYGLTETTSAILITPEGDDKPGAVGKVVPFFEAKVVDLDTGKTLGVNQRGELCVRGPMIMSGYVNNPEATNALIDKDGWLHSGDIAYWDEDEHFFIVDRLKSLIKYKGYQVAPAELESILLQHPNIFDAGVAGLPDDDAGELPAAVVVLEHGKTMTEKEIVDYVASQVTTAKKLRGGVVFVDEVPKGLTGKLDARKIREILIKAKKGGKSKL
Source text: Assay Provider: Jim Inglese Ph.D. National Center for Advancing Translational Science, National Institutes of Health, Rockville, MD CMT is a heterogeneous group of neurological disorders that affect approximately 1 in 2,500 people. In particular, the most common form of CMT, CMT1A is genetically linked to the duplication of the PMP22 gene which leads to Schwann cell overexpression, thus manifesting itself as a typical case of dose-sensitive diseases. To identify small molecule compounds that can mediate the expression of PMP22 we developed a phenotypic assay screening strategy by utilizing genome editing techniques to construct Schwann cell lines containing novel reporter technology to monitor the transcriptional or translational regulation of PMP22. For high sensitivity we use a bioluminescent reporter system embedded in the 3' UTR of the PMP22 gene (S16(c9) Pmp22-F2sN) to identify compounds that inhibit gene expression. […] We can further discriminate the effect of all transcriptionally active molecules on PMP22 translation or stability with an assay that incorporates a short NLuc peptide (HiBiT) at the C-terminus of expressed PMP22 (S16(f8) PMP22-HiBiT) allowing alpha complementation and luminescence detection of membrane-associated PMP22 protein. These assays were screened against the NCATS Sytravon Library Collection. Miniaturization of these assays to 1536-well plate format for quantitative high throughput screening (qHTS) yielded rich data sets immediately from the qHTS assay (S16(c9) Pmp22-F2sN), when compared with data from a cell viability assay (Cell TiterGlo) to identify compounds that decreased the output signals through cellular toxicity to streamline the selection process of actives for subsequent characterization using the HiBiT assay (S16(f8) PMP22-HiBiT).
Biochemical FLuc assay PROTOCOL TABLE (format as described by Inglese J, Shamu CE and Guy RK. 2007) SEQUENCE No. (e.g., 1, 2, 3, etc.); PARAMETER (e.g., Cells, Incubation, Reagent, etc.); VALUE and DESCRIPTION. 1. Reagent. Add 3 uL substrate per well into Greiner 1536-well white/solid bottom high base, medium binding plates. 2. Compounds. Library compounds and controls added at 23nL per well, transferred by Pin Tool. 3. Incubation. Incubate plates 15 min at ambient temperature. 4. Reagent. Add 1uL FLuc enzyme solution per well of Greiner 1536-well plates. 5. Incubation. Incubate plates at room temperature for 10 min., protect from light. 6. Detector. FLuc luminescence measured using CCD-based camera (Viewlux). NOTES (numbers refer to Sequence numbers above; values are from representative experiments) 1. Dispense freshly prepared substrate (final concentration of 10 uM D-Luciferin, 10 mM Mg-Acetate, 50 mM Tris Acetate pH 7.6, 10 uM ATP, 0.01 % Tween-20, 0.05 % BSA) into 1,536-well Greiner white/solid bottom high base, medium binding plates. Protect from light. 4. Freshly prepared enzyme solution containing 10 nM P. pyralis in 50 mM Tris Acetate was filtered through a […] prior to dispensing. 6. Luminescence Read (Fluc): Clear filter; Exposure = 10 sec, Gain = High, Speed = Slow, Binning = 2X REFERENCES: 1. Inglese J, Shamu CE and Guy RK, Reporting data from high throughput screening of small molecule libraries, Nature Chemical Biology, 2007, 3(8): 438-441. doi.org/10.1038/nchembio0807-438 2. Yasgar A, Shinn P, Jadhav A, Auld DS, Michael S, Zheng W, Austin CP, Inglese J and Simeonov A, Compound Management for Quantitative High-Throughput Screening. J. Assoc. Lab. Auto., 2008, 13: 79-89. doi: 10.1016/j.jala.2007.12.004 3. […] Chemistry & Biology, 2012, 19: 1060-1072. doi.org/10.1016/j.chembiol.2012.07.015
For Cc1ccc(NC(=O)c2nc(S(=O)(=O)Cc3cccc(C)c3)ncc2Cl)cc1, the “activity, negative = inhibition” value was -10.5%. With CCOC(=O)c1c(C)[nH]c(CCC(=O)NCCCN2CCN(c3cc(C)ccc3C)CC2)c1C the “activity, negative = inhibition” value was -2.52%. CCOC(=O)c1c(C)[nH]c(CCC(=O)NCCCN2CCN(c3cccc(Cl)c3)CC2)c1C was tested, and the “activity, negative = inhibition” value was 2.39%. In the case of Cc1ccc(C)n1-c1nnc(N2CCC(C(=O)NCc3ccccc3Cl)CC2)s1, the “activity, negative = inhibition” value is reported as 3.2%. In the case of O=C(c1ccc2c(c1)N(Cc1ccc(F)cc1)C(=O)c1ccccc1S2(=O)=O)N1CCN(c2ccccn2)CC1, the “activity, negative = inhibition” value is reported as 9.29%. With CCCCOc1ccc(CN2C(=O)C(=O)c3cc(Br)cc(C)c32)cc1OC the “activity, negative = inhibition” value was -19.2%. CCOC(=O)C1CCN(C(=O)CSc2c3c(nc4ccc(Cl)cc24)CCCC3)CC1 was tested, and the “activity, negative = inhibition” value was -10.6%. For COc1cccc(NC(=O)N(Cc2cn(C)c3ccccc23)C2CCCCCC2)c1, the “activity, negative = inhibition” value was 0.718%. With CCCN1C(=O)C(O)(CC(=O)c2ccc(CC)cc2)c2cc(Br)ccc21 (centres undefined) the “activity, negative = inhibition” value was -8.85%. For CC(C)(C)c1ccc(C(=O)NCC(c2ccco2)S(=O)(=O)c2ccc(F)cc2)cc1 (centres undefined), the “activity, negative = inhibition” value was -13.4%. With CCOC(=O)c1ccc(N2C(=O)c3n[nH]c(C)c3C2c2ccc(O)c(OC)c2)cc1 (centres undefined) the “activity, negative = inhibition” value was 5.22%. In the case of COc1ccc(CCNC(=O)c2cc(=O)c3c(C)cc(C)cc3o2)cc1OC, the “activity, negative = inhibition” value is reported as -17.4%. With CCC1=Nc2cc(C(=O)NCCCOC(C)C)ccc2Sc2ccc(C)cc21 the “activity, negative = inhibition” value was 7.24%. CCc1ccc(C2CC(=O)c3c([nH]c(C(=O)OCc4ccc(C)cc4)c3C)C2)cc1 (centres undefined) was tested, and the “activity, negative = inhibition” value was 0.949%. For CCOC(=O)c1ccc(NC(=O)CSc2nc3c([nH]c4ccccc43)c(=O)n2C)cc1, the “activity, negative = inhibition” value was -12.3%. With CCCn1c2ccccc2c2cnn(CC(=O)NCC3CCN(Cc4ccc(C)cc4)CC3)c(=O)c21 the “activity, negative = inhibition” value was 11.2%. With O=C(CCS(=O)(=O)c1ccccc1)N(Cc1cccnc1)c1nc2c(F)cccc2s1 the “activity, negative = inhibition” value was -3.07%. For CC(=O)N1CCCc2cc(S(=O)(=O)N3CCCC(C(=O)N4CCN(c5cccc(Cl)c5)CC4)C3)ccc21 (centres undefined), the “activity, negative = inhibition” value was -3.04%. With CCC1CCCCN1CCCNC(=O)c1cc2c(Cl)nc3ccccc3c2s1 (centres undefined) the “activity, negative = inhibition” value was -2.7%. In the case of O=C(c1ccc(C(F)(F)F)cc1)N1CCC(c2nc(-c3ccc(S(=O)(=O)N4CCCC4)cc3)no2)CC1, the “activity, negative = inhibition” value is reported as -8.99%. With O=C(NCCCN1CCN(c2cccc(Cl)c2)CC1)c1nnc(Cc2ccc(F)cc2Cl)o1 the “activity, negative = inhibition” value was -10.3%. For Cc1ccc(OCCSc2nc3ccc(NC(=O)COc4ccc(C)cc4)cc3s2)cc1, the “activity, negative = inhibition” value was 2.02%. CCOc1ccc(NC(=O)c2c(NC(=O)Cc3ccccc3)sc3c2CCC(C)C3)cc1 (centres undefined) was tested, and the “activity, negative = inhibition” value was -21.9%. With Cc1nnc(SCC(=O)NCc2ccccc2Cl)c2nn(-c3ccccc3)c(C)c12 the “activity, negative = inhibition” value was -3.49%. For Cc1ccc(Cn2c(C)c3cnn(CC(=O)NCc4ccccc4)c(=O)c3c2C)cc1, the “activity, negative = inhibition” value was -12.3%. COc1ccccc1Nc1c2c(nc3ccc(NC(=O)/C=C/c4cc(OC)c(OC)c(OC)c4)cc13)CCCC2 was tested, and the “activity, negative = inhibition” value was 14.3%. With COc1ccc(-c2onc(C)c2C)cc1S(=O)(=O)NCC1CCN(Cc2cccc(F)c2)CC1 the “activity, negative = inhibition” value was -1.38%. For COc1cccc(NC(=O)CSC2=Nc3ccccc3C3=NC(CC(=O)NC4CCCCC4)C(=O)N23)c1 (centres undefined), the “activity, negative = inhibition” value was -5.76%. For CCCS(=O)(=O)c1ncc(Cl)c(C(=O)Nc2scc(-c3ccccc3)c2C(=O)OCC)n1, the “activity, negative = inhibition” value was -3.4%. In the case of Cc1cccc(Nc2cc(C)nc(-n3nc(C)cc3C)n2)c1, the “activity, negative = inhibition” value is reported as -12.2%. With Cc1cc(OCC(=O)NCC2(N(C)C)CCCCC2)cc(C)c1Cl the “activity, negative = inhibition” value was -9.58%. O=S(=O)(c1ccc(Cl)cc1)c1nnn2c1nc(NC1CCCC1)c1sccc12 was tested, and the “activity, negative = inhibition” value was -5.21%. In the case of Cc1ccc(CCNC(=O)C2CCN(c3nnc(-n4cccc4CNc4ccc(C)cc4)s3)CC2)cc1, the “activity, negative = inhibition” value is reported as -6.01%. COc1ccccc1-c1cc(C(F)(F)F)nc(S(=O)(=O)CCCC(=O)Nc2ccc(F)cc2F)n1 was tested, and the “activity, negative = inhibition” value was -2.16%. In the case of Cc1cc(F)ccc1NS(=O)(=O)c1ccc(-n2cccn2)cc1, the “activity, negative = inhibition” value is reported as 10.4%. For CCOCCCNC(=O)c1c(NC(=O)c2nc(SC)ncc2Cl)sc2c1CCCC2, the “activity, negative = inhibition” value was 5.33%. With CCCn1c(=N)c(C(=O)NCc2ccccc2)cc2c(=O)n3cccc(C)c3nc21 the “activity, negative = inhibition” value was -4.12%. Cc1ccccc1CNC(=O)CSc1nnc(C)c2c(C)n(-c3ccccc3)nc12 was tested, and the “activity, negative = inhibition” value was -2.97%. For Cc1sc(C2C(C#N)=C(N)N(c3cccc(Cl)c3)C3=C2C(=O)CCC3)cc1CN1CCOCC1 (centres undefined), the “activity, negative = inhibition” value was 1.68%.
